HCMV antiviral = qHTS Assay for inhibitors of the human cytomegalovirus (HCMV); activity change, negative = inhibition, % at 57.5 µM; HFF cells, HCMV-luciferase reporter, 72 h; stronger effect = lower value; AID 1259415, 2018; 4.5% of 410,000 active; in the data active = activity change below about -60%; inconclusive = no clear call, values can overlap the other calls; inactive = above about -39%
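Steps: HFFs plated, 16 h 37C; compounds added; HCMV-luciferase added to MOI 1 PFU/cell; 72 h 37C; OneGlo reagent, 5 min room temperature; luminescence read, normalized to controls.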
VACV Venus inh = qHTS for Stage-Specific Inhibitors of Vaccinia Orthopoxvirus: Venus Reporter Primary qHTS | Vaccinia virus Venus reporter expression, fluorescence | Potency, µM (titrated, usually from 36.5 µM), for inactives: at the highest dose activity change, negative = inhibition, hits mostly inhibitors | 0.46% of 330,000 active | AID 720580, 2013; calls by dose curve; tested in A549 cells; note: potency is the fitted concentration of half-maximal effect; nearly all actives have a fitted effect of over 30% in size
FMDV antiviral = High Throughput Screening for Foot and Mouth Disease Virus Antivirals | FMDV antiviral cell-based qHTS | Potency, µM (doses to about 57.9 µM), for inactives: at the highest dose activity change, negative = inhibition, usual class: inhibitors | 1.2% of 410,000 active | AID 1159524, 2015; calls by dose curve; tested in HEK293T cells; note: read-out not given here; potency is the fitted concentration of half-maximal effect; nearly all actives have a fitted effect of over 45% in size
Vaccinia mCherry = qHTS for Stage-Specific Inhibitors of Vaccinia Orthopoxvirus: mCherry Reporter Primary qHTS; Vaccinia virus mCherry reporter infection, fluorescence; Potency, µM (titrated, usually from 36.5 µM), for the others: at the top dose activity change, negative = inhibition, usual class: inhibitors; 0.63% of 310,000 active; AID 720579, 2013; calls by dose curve; tested in A549 cells; note: potency is the fitted concentration of half-maximal effect; nearly all actives have a fitted effect of over 35% in size
HCV inhibitor = qHTS Assay for Inhibitors of Hepatitis C Virus (HCV); Huh7.5.1 HCVcc-Cre infection, luciferase reporter, 44 h; Potency, µM (top dose mostly 41.8 µM), without a hit: at the highest dose activity change, negative = inhibition, actives largely listed as inhibitors; 3.4% of 340,000 active; AID 651820, 2012; active = well fitted inhibition curve with a large enough effect; inconclusive = small, poorly fitted or top-dose-only effect, or another doubt; inactive = no such curve, though single readings can be large or run the other way; note: potency is the fitted concentration of half-maximal effect
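Compounds are dispensed onto cells plated 4 h earlier at 1,000 per well, with HCVcc-Cre virus (about 0.5 moi) added next. Following 44 h of culture, luminescent signal is measured for 15 sec after 15 min with substrate at room temperature.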
Numbers without * were called inactive; i = inactive; ? = inconclusive; . = no result shown. The list is not random: actives were taken first. Their share in the collection is about 7.3%. % is set by controls: 0 for no effect and ±100 for the full control effect.

SMILES	HCMV antiviral	VACV Venus inh	FMDV antiviral	Vaccinia mCherry	HCV inhibitor
C[C@H]1C=CC(=O)O[C@H]1c1ccccc1	-77.4*	3.16µM*	-27.9%	?	14.8%
O=C(Nc1ccccc1)c1ccc(CN2CCc3ccccc3C2)cc1	-67.1*	-6.1%	-1.0%	i	?
CCC(CC)C(=O)Nc1cc(-c2cn3cccnc3n2)ccc1OC	0.2	-8.3%	-7.1%	-1.0%	.
O=S1(=O)CCOC[C@H](c2ccccc2)N1Cc1cccc(Cl)c1	-79.8*	-14.1%	0.0%	-5.2%	-2.6%
Cc1cc(C(=O)N2CCCC(C(=O)c3ccc4ccccc4c3)C2)nn1C (centres undefined)	-20.8	7.2%	-29.4%	-14.3%	?
CC1(C(=O)NC2CCCC2)CCC(=O)N1CCOc1ccccc1 (centres undefined)	-0.5	-1.0%	-3.0%	16.5%	.
O=C(Nc1ccc(O)cc1)c1cc(S(=O)(=O)N2CCCC2)ccc1Cl	-97.0*	-17.2%	?	-18.0%	-24.8%
CN(Cc1ccccc1)C(=O)C1(C)CCN1C(=O)Cc1ccc(Cl)cc1Cl (centres undefined)	-33.4	-4.5%	-11.9%	31.2%	.
O=C(COc1cc(F)ccc1[N+](=O)[O-])Nc1cc(S(=O)(=O)N2CCCC2)ccc1Cl	-25.7	-12.7%	-28.4%	i	14.1µM*
CC(CCC(=O)O)C1CCC2C3CC[C@@H]4CCCC[C@@]4(C)C3CC[C@@]12C (some centres undefined)	.	-0.2%	-6.7%	i	.
CC(NC(=O)C1CCN(S(=O)(=O)c2cccc3nonc23)CC1)c1ccccc1 (centres undefined)	-88.0*	-15.5%	13.2%	-13.5%	5.1%
Cc1cc(OC(C)C(=O)N2CCC(c3nc4ccccc4o3)CC2)ccc1Cl (centres undefined)	-16.0	-21.2%	0.0%	-9.0%	.
COc1cc2c(NC3CCN(C)CC3)nc(N3CCCN(C)CC3)nc2cc1OCCCCN(C)C	.	10µM*	.	?	.
O=C(CCCN1C(=O)/C(=C\c2ccco2)SC1=S)Nc1ccc2ccccc2c1	-81.3*	28.6%	-15.6%	?	?
CCC(C)(C)C1CCC2(CC1)NC(=O)N(CC(=O)N(C)Cc1ccc3c(c1)OCCO3)C2=O (centres undefined)	?	.	?	.	12.6µM*
CCOC(=O)C1=C(C)NC(C)=C(C(=O)OCC)C1C(=O)OCC(=O)NCc1ccc(F)cc1	-15.8	.	-23.7%	.	3.55µM*
Cc1ccc2[nH]c(CNC(=O)C3CCCCC3)cc2c1	33.3	-3.3%	23.7%	-13.2%	-10.3%
Cc1cc(C)c(C(=O)C(C)OC(=O)c2ccc(Cl)nc2)cc1C (centres undefined)	-10.5	-10.6%	-22.9%	-8.5%	0.9%
CCOC(=O)[C@@H]1[C@H]2COc3cc(OC)ccc3[C@H]2N2C(=O)N(c3ccc(C(F)(F)F)cc3)C(=O)[C@]12C	-87.5*	?	?	i	?
CCOC(=O)c1ccc(S(=O)(=O)N2CCC(C(=O)N3CCN(c4ccccc4OC)CC3)CC2)cc1	3.7	?	-28.3%	?	10µM*
Cc1ccc(C)n1C1C(=O)N(Cc2ccc(C(C)C)cc2)c2ccc(OC(F)(F)F)cc21 (centres undefined)	-27.2	.	.	.	.
COCCCn1c(SCc2cccc(C(F)(F)F)c2)nc2cc(OC)c(OC)cc2c1=N	-7.6	.	13.9%	.	2.2%
O=C(c1ccc2c(=O)n(Cc3ccc4c(c3)OCO4)c(=S)[nH]c2c1)N1CCN(Cc2ccccc2)CC1	.	-16.8%	.	-18.3%	.
CCc1nnc(NC(=O)c2nc(Cl)ccc2Cl)s1	-6.7	.	-12.1%	.	6.2%
CCN1CCN(CCCNC(=O)c2ccc3c(c2)N(Cc2ccc(C)cc2)CCS3)CC1	.	.	-5.3%	.	11.2µM*
SMILES	HCMV antiviral	VACV Venus inh	FMDV antiviral	Vaccinia mCherry	HCV inhibitor
CCCCc1nc(Cl)c(CO)n1Cc1ccc(-c2ccccc2-c2nnn[nH]2)cc1	31.6	-2.8%	-16.3%	i	-10.0%
Cc1c(C(=O)NC2CCCC2)oc2ccccc12	-2.4	.	14.3%	.	-10.7%
Cc1nc2ccccc2n1CC(O)COc1ccccc1Cl (centres undefined)	-74.1*	.	?	.	?
O=C(c1ccc2ccccc2c1)C1CCCN(C(=O)CN2C(=O)CSC2=O)C1 (centres undefined)	-67.7*	-7.4%	10.7%	i	-5.2%
Cc1ccc(CN2CCSc3ccc(C(=O)NCCCN4CCOCC4)cc32)cc1	-13.5	.	-5.1%	.	-21.1%
Cc1cc(O)c2c(c1)C(=O)[C@@]13Oc4c5c(c(O)c6c(O)cc(C)cc46)C(=O)C[C@H](O)[C@H]5[C@@H]1[C@@H](O)CC(=O)C3=C2O	.	19.7%	-2.8%	8.9%	-19.6%
COc1cc(OC)cc(C2=Cc3ccccc3C(CC(=O)c3ccco3)N2c2ccc(-c3cccnc3)cc2)c1 (centres undefined)	55.4	2.4%	-20.0%	-1.7%	.
ClCCn1cnc2c(SCc3ccccc3)ncnc21	-64.4*	31.3%	7.3%	?	-21.9%
